In all, about 25,000 sequences were measured (“ln(normalized median fluorescence intensity)”: median about 9.7, highest 2% from about 11 on). Shown is part of a subset that was picked to be rich in the highest values.

The test system of the experiment is PfAP2-HC AP2 domain (GST-tagged). The experiment in a line: gcPBM binding intensity (ln(normalized median fluorescence intensity)); higher = stronger DNA binding. An outline of the steps:
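Alexa488 anti-GST antibody, scanned at 488 nm, detected GST-tagged P. falciparum DNA-binding domains that had been expressed in E. coli and incubated for 1 h on an Agilent 4 × 180k array. The array carried primer-extended double-stranded 36-bp intergenic genomic probes and negative controls. Binding intensity is the highest Masliner-normalised natural-log median intensity across replicate spots of either orientation of each probe.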
For “CCCACAGACGGACACACACACACATATATATATATA [CACACA_site4352]”, the “gcPBM binding intensity (ln)” value turned out to be 11.1. Next, “TCACAAATGTATTATACACACAAGTTTTCTTTAATA [CACACA_site4107]”: 9.71; “ACCTATTTCAAACACACACACACACTAACAAACATA [CACACA_site8233]”: 10.8. For “TAAGAAATAAATAGTACACACATAGACACACGCACA [CACACA_site6821]”, the “gcPBM binding intensity (ln)” value was found to be 10.7. Next, “TTTTTTTTTTTTCTGTGTACATATATAATATATATA [XGTACX_site1592]”: 9.7; “ACATGTGAACATTCAATGCACACGATGTAATTATAC [CACACA_site14]”: 9.84; “TACATATACATATACACACACACACCCAAATAAATA [CACACA_site1344]”: 10.5. With “TTTTTTTTGTTCTATACAATTATAAAAATAAAATAT [XGTACX_negctrl_site53]”, the “gcPBM binding intensity (ln)” value worked out at 9.06. For “AGCACCCACCAACACACACACACACCCACCCACCGA [CACACA_site368]” the value was 11.2; for “ACGTACTGCCCTAAAGTGCATATATAATATAAACGA [GTGCAC_site9911]”, 9.52. Next, “TTTATTTATTAATACACACACACACCCAGACAAAAT [CACACA_site4292]”: 11.3; “ATATGATTTCACAAGACACACACATACAAATTTATA [CACACA_site9296]”: 10.1. For “ATAAATACTAGGCACACACACATATATATATATATA [CACACA_site2080]” the value was 10.4. Consider “CAAGCACAGAAACACACACACACACCGACACAGACA [CACACA_site4359]”, for which the “gcPBM binding intensity (ln)” value came to 10.9. “AAAAAAAAAAAACACACACACACACCCATATATAAA [CACACA_site1170]”: the “gcPBM binding intensity (ln)” value was 11.1.

With “AATCGTGTTCTGAATACACACTAATACAAATTTGTA [CACACA_site6058]”, the “gcPBM binding intensity (ln)” value is 9.75.

With “TAATAATAAAAATAAACACACATATATCTGTATTTA [CACACA_site5572]”, the “gcPBM binding intensity (ln)” value worked out at 9.74. Next, “TAGGAAAAGAAAAGCACACACATAAATAGATATATA [CACACA_site6382]”: 10.3; “ATATATTTATATTGTACACACATTTATGCATATATA [CACACA_site7502]”: 9.96. Next, “CATATATACACATACACACACACACGGACACGCACA [CACACA_site6910]”: 10.5; “AAGATAACAAGTAATCAATCTAATTATTAATTATAT [CACACA_negctrl_site1713]”: 9.52.

As for “AGAGCATAATAAAACACACACATACATACATATATA [CACACA_site935]”, the “gcPBM binding intensity (ln)” value amounted to 10.3. For ATATATATTATCATTGTGCACTTATTTATATACCTT, the “gcPBM binding intensity (ln)” value turned out to be 10. For “TGAATAATAAAAAATACACACACATATATATATATT [CACACA_site9146]” the value was 10.1.

For “AAAAAAACAGAAAACACACAAATTATCTTATAATTA [CACACA_site6282]”, the “gcPBM binding intensity (ln)” value stood at 9.8. Next, “ATATATATATAATAAACACACACATATACATATATG [CACACA_site9145]”: 10.5; “TTGGGGTATCTTCCTATGCACACTTGTTATGTACTA [CACACA_site831]”: 9.85; “ATGTATATGATTAAATGTACGTAAACAAATTTGTAA [XGTACX_site8174]”: 9.81. For “TACTTAAAAAAAAAAAAAATAAATATTATGTATTAT [CACACA_negctrl_site138]” the value was 9.36.

Consider “AGCACAGACGGACACACACACACACCCACAGACACA [CACACA_site4358]”, for which the “gcPBM binding intensity (ln)” value stood at 11.4. Next, “TACACCCACCAACACACACACACACTAATAAAAAAA [CACACA_site8060]”: 11.3. For “TAATACTTAGAGAAAAGTACGTATGAACTTATGTAA [XGTACX_site5504]” the value was 9.59. With “ATAATTAACAAATACACACACACACGCCCACAAAAA [CACACA_site6389]”, the “gcPBM binding intensity (ln)” value was 11.6. For “TATAAAACACACACACATATATATATATATTTATAT [TGCATGCA_negctrl_site48]”, the “gcPBM binding intensity (ln)” value is 11.2.

For “TAAATTTATAGACACACACACATATAAATAAATATA [CACACA_site6530]”, the “gcPBM binding intensity (ln)” value was found to be 10.8. For “TATTTATACACGCACACACACTTATACATTTATATA [CACACA_site7543]” the value was 10.8; for “GAAATAGAGAGACACACACACATATATTTATGTATT [CACACA_site7794]”, 10.4. For “ATAATTTGGAAACACACACACACACCCACATATATA [CACACA_site2286]” the value was 10.5; for “ATTTTTATTAGTTATTGTACTTATTATTTATTAATT [XGTACX_site2568]”, 9.78; for “TATTTATAAAAAAATACATGCATTTTTTTTTTTTTT [TGCATGCA_site65]”, 9.36. Next, “AAATCATGTTGAAGGGGTACAAAATATGTAATGTTG [XGTACX_site6222]”: 9.82. For ATACCTATTTGATGAGTGCATTATCCAATATATGTA, the “gcPBM binding intensity (ln)” value was determined as 9.59.

Turning to “ACAATATGTATATATATATATATGCAAATGTATAAA [CACACA_negctrl_site53]”, the “gcPBM binding intensity (ln)” value came out at 9.78. Next, “ACTAAAAAAATAAACACACAGATTTATATAATATAT [CACACA_site4884]”: 9.83; “TCTTTTTTTTTACATACTTTTTTCCTTTTTTTTTTA [CACACA_negctrl_site1429]”: 9.71. On to “GTATATATTTAAACACGTACACAAAACCCAAAAAAT [XGTACX_site8110]”, for which the “gcPBM binding intensity (ln)” value was determined as 9.95. For “TGCAACAAAATAAACACACACACACCCCCACAAAAA [CACACA_site3388]” the value was 10.6.

Turning to “AGTAAAAGAAAGCACACACACATGTATATAGGTATG [CACACA_site7759]”, the “gcPBM binding intensity (ln)” value was found to be 10.9. For the sequence “ATATAAATATTCCACACACACACAAAAAAAAAAAAA [CACACA_site7678]”, the “gcPBM binding intensity (ln)” value was 11.

The values are drawn from the supplement of paper PMC11417369.
